From PubChem BioAssay
A selection: hits, their analogues and other compounds. The true share with any hit is near 14%.
CRE-bla Fsk – CRE-bla signaling modulation under forskolin stimulation; CHO CRE-bla reporter (cAMP response element driving beta-lactamase), forskolin EC10, beta-lactamase ratio; AID 662; actives 2.5% (n = 71,000); Potency, µM (top dose mostly 38.2 µM), for inactives: at the top dose activity change, negative = inhibition, usual class: activators; active = well fitted activation curve with a large enough effect in the signal ratio, with a control signal flat, not every such curve was filed as active; inconclusive = small, poorly fitted or top-dose-only effect, or effect the other way, or a change in a side signal; the % refers to the signal ratio; also: potency is read from the fitted curve at half-maximal effect; % of control where 0% means no effect
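Titrated compounds plus EC10 NKH 477 on CHO CRE-bla cells, 3 h, 37 °C. CCF4, 2 h RT. Ratio 460/530 nm → AC50.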
HSD17B inhib – HSD17B dehydrogenase inhibition; actives 7.6% (n = 75,000); recombinant HSD17B10, NADH fluorescence kinetic; Q99714; Potency, µM (highest dose often 57.1 µM), for inactives: top-dose activity change, negative = inhibition, usual class: inhibitors;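 also: the protocol describes HADH2 (HSD17B10) and not the HSD17B4 of the title; potency is read from the fitted curve at half-maximal effect; % is scaled to controls: 0 for no effect and ±100 for the full control effect; nearly all actives have a fitted effect of over 70% in size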
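His-tagged E. coli-expressed HADH2 at 20 nM in 100 mM Tris-HCl pH 9.0 with 0.01 % Tween-20, preincubated 15 min with compound at room temperature. Reaction with 1 mM NAD+ and 90 uM beta-hydroxybutyryl coenzyme A; NADH fluorescence (360/450 nm) read kinetically over 4 min, last minus first point.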
4-MU autofl – compound fluoresces in the 4-MU spectral region; compound autofluorescence, 340/450 nm, 4-MU equivalents; hits give high values; max dye-equivalent concentration, M; actives 11% (n = 59,000); in the data active = max dye-equivalent concentration above about 10 nM; inconclusive = mostly about 1.1 nM to 9.6 nM
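Compounds in 100 mM Tris, pH 8.0, sat 15 min at room temperature before fluorescence was read at 340 nm excitation/450 nm emission; a per-plate six-point 4-MU standard curve converted signals to dye-equivalent concentration at each compound concentration.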
AID923 – qHTS Assay for Allosteric/Competitive Inhibitors of Caspase-1: Spectroscopic Profiling in AFC Spectral Region. compound fluorescence, AFC spectral region (405/520 nm). Potency, µM (top dose mostly 57.5 µM), inactives show top-dose fluorescence increase, actives largely listed as activators. actives 1.1% (n = 75,000). AID 923, 2007; also: potency is read from the fitted curve at half-maximal effect; 0% is about no effect
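Titrations up to 57 uM read every 20 sec for 3 min (405/520 nm) with 50 nM caspase 1 and 5 uM Ac-WEHD-AFC, pH 7.5 HEPES buffer. Fluorescence-vs-time intercept gave baseline, scaled against on-plate AFC standard.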
A350 fluor – A350 region autofluorescence; Compound autofluorescence, 340/450 nm, Alexa 350 dye-equivalents; hits give high values; max dye-equivalent concentration, M; actives 11% (n = 59,000); in the data active = max dye-equivalent concentration above about 10 nM; inconclusive = mostly about 1.1 nM to 9.6 nM
HADH2 inhib – HADH2 (human) dehydrogenase inhibition. Potency, µM (doses to about 57.1 µM), inactives show top-dose activity change, negative = inhibition, usual class: inhibitors. AID 886. recombinant HADH2, NADH fluorescence, beta-hydroxybutyryl-CoA. Q99714. actives 3.4% (n = 73,000); also: potency is read from the fitted curve at half-maximal effect; % is scaled to controls: 0 for no effect and ±100 for the full control effect; nearly all actives have a fitted effect of over 60% in size
Target sequence (Q99714 whole entry, looked up, one chain of several): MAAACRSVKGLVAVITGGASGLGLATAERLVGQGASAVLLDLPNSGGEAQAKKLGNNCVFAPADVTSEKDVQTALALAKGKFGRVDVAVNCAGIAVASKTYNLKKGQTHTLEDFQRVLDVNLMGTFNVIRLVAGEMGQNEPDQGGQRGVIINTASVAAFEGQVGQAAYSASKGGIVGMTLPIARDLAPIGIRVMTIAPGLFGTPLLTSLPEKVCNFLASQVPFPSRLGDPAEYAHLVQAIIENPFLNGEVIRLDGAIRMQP
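Buffer 100 mM Tris-HCl pH 9.0/0.01% Tween-20; HADH2 20 nM; NAD+ 1 mM; beta-hydroxybutyryl-CoA 90 uM (all final). 15 min cpd preincubation, RT.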
* = called active by the depositor; i = inactive; ? = inconclusive; . = not tested or not shown; ! = not confirmed by another sample; [ ] = another dose, or the depositor's remark. Unless noted, calls follow the shape of the dose curve; as a rule, active = well fitted curve in the direction sought with a large enough effect; inconclusive = small, poorly fitted or top-dose-only effect, or another doubt; inactive = no such curve, though single readings can be large; an effect the other way counts as inactive or inconclusive.

SMILES	CRE-bla Fsk	HSD17B inhib	4-MU autofl	AID923	A350 fluor	HADH2 inhib
COc1ccc(-c2csc(NC(=O)c3cc(C)on3)c2C#N)cc1OC	?	-6%	1.4e-08M*	5%	1.3e-08M*	-22%
c1ccc(N2CCN(c3nc(NCc4ccco4)c4ccccc4n3)CC2)cc1	.	.	1.7e-08M*	.	1.2e-08M*	.
N#C/C(=C(/O)CSc1nnc(Cc2cccs2)n1C1CCCCC1)c1nc2ccccc2[nH]1	2%	32µM*	?	6%	?	?
COc1ccc(N2CCN(c3nc(NCCc4ccc(OC)c(OC)c4)nc(OC)n3)CC2)cc1	3.2µM*	29%	i	-1%	i	1%
Nc1c(S(=O)(=O)O)cc(Nc2ccc(Nc3nc(Cl)nc(Nc4ccc(S(=O)(=O)O)cc4)n3)c(S(=O)(=O)O)c2)c2c1C(=O)c1ccccc1C2=O	-11%	1.6µM*	?	-7%	?	1µM*
COc1cccc(Nc2cc(C)nc3nc(C)nn23)c1	13µM*	-1%	.	-3%	.	2%
COc1ccc(NC(=O)c2oc3ccccc3c2NC(=O)c2ccc3c(c2)OCO3)cc1	23%	?	9e-08M*	8%	8.8e-08M*	3%
COc1cccc(OC)c1C(=O)N1CCN(c2ccccn2)CC1	?	40µM*	i	1%	i	?
CC(C)c1ccc(-c2nc3c([nH]2)c(=O)n(C)c(=O)n3C)cc1	-4%	-20%	i	2%	?	20%
CCCCCC(=O)Nc1cccc(-c2nc3ncccc3o2)c1	?	25µM*	i	-2%	i	?
Cn1c(=O)c2c(SCC(=O)NCC3CCCO3)nc(-c3cccs3)nc2n(C)c1=O (centres undefined)	12%	?	.	-2%	.	-7%
O=S(=O)(c1ccc2oc(-c3ccncc3)nc2c1)c1ccc2oc(-c3ccncc3)nc2c1	?	-2%	i	1%	i	1%
C=CCn1c(CCC(=O)O)ccc1-c1ccccc1	2%	32µM*	1.8e-08M*	-1%	2e-08M*	?
CN(Cc1cnc2nc(N)nc(N)c2n1)c1ccc(C(=O)N[C@@H](CCC(=O)O)C(=O)O)cc1	2%	32µM*	.	?	.	-11%
Cc1ccc(C(=O)NCCNC(=O)CN2CCOCC2)cc1	0%	-3%	1.7e-08M*	0%	1.8e-08M*	2%
CCOC(=O)c1c(CN2CCN(c3ccccc3)CC2)oc2ccc(O)cc12	-6%	-10%	.	-2%	.	-21%
COc1ccc(OC)c(C2/C(=C(\O)c3c(C)nc4ccccn34)C(=O)C(=O)N2CCCN(C)C)c1 (centres undefined)	4µM*	12%	i	0%	i	-3%
CCCn1c(SCc2ccccn2)nc2c1c(=O)n(C)c(=O)n2C	?	6%	i	1%	i	-9%
COCCCNC(=O)c1cc2c(-c3ccc(Cl)cc3)nn(C)c2s1	3.2µM*	32µM*	.	-1%	.	?
Cc1ccc(C(C(=O)NCCc2ccccc2)N(C(=O)c2csnn2)C2CC2)o1 (centres undefined)	6%	2%	?	0%	?	-5%
Cn1c2ccc(CC(=O)O)cc2c2cc(CC(=O)O)ccc21	-5%	?	.	4%	.	-28%
CN1CCC[C@H](C(=O)OCC(=O)[C@]2(O)CC[C@@H]3[C@H]4CCC5=CC(=O)CC[C@@]5(C)[C@H]4[C@@H](O)C[C@]32C)C1	-3%[7.6 µM]	5%[11.4 µM]	i	-1%[11.5 µM]	i	14%[11.4 µM]
CCCc1nc2oc3c(N4CCNCC4)ncnc3c2c2c1CCCC2	15%	5%	3e-08M*	0%	3.1e-08M*	-9%
CCOC(=O)c1c(NC(=O)CN2CCOCC2)sc2c1CCCC2	13µM*	-13%	i	-1%	i	16%
C=CCn1c(COc2ccc(CC)cc2)nnc1SC/C(O)=C(\C#N)c1nc2ccccc2[nH]1	18%	?	1.1e-08M*	8%	1.4e-08M*	?
